Data published in PubChem BioAssay (EPA / NIEHS).
Values joined by “and” are separate entries in the source; they are usually repeats but may differ in a detail not shown here. Equal entries are not always repeated. Some structures have more than one record in an assay (separate samples or runs), and their calls can disagree. Active and inactive are the calls of the source. The calls were made as follows: active = hit-call score of the fitted dose curve at least 0.9, where 1 is the maximum; inactive = score below 0.9.

Legend:
Settings in all cases: mRNA level, 48 h; actives raise or lower the signal
[1] = read-out: Bcl-2 (BID) gene, BID (gene 637); assay: LTEA_HepaRG_BID: Life Technologies and Expression Analysis (LTEA) Assay for Bcl-2 (BID) gene using HepaRG (AID 2283476)
How it was run: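 Duplicate 48 h treatments of HepaRG cells in serum-free induction medium spanned 100 uM downward in half-log steps, 0.5% DMSO. Transcript change quantified by qRT-PCR against three housekeeping genes, fitted up or down versus DMSO.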

Caspase-3 (Homo sapiens) = Caspase-3 (Homo sapiens) (UniProt P42574); assay: LTEA_HepaRG_CASP3: Life Technologies and Expression Analysis (LTEA) Assay for cysteine-aspartic acid protease (CASP3) using HepaRG (AID 2283477)
Caspase-3 (Homo sapiens), sequence (P42574 whole entry, looked up): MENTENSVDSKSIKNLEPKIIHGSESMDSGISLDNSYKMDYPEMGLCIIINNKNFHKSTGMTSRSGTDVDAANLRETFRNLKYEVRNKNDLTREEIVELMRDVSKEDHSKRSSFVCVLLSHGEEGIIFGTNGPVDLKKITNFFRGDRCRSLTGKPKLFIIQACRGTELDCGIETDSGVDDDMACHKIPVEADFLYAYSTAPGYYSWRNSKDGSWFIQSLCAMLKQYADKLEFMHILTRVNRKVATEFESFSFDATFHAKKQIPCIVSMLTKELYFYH
How it was run: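 Differentiated human HepaRG cells in serum-free induction medium were exposed 48 h to 8-point half-log concentrations from 100 uM (0.5% DMSO vehicle). CASP3 mRNA was measured by qRT-PCR, normalised to ACTB, GAPDH and POLR2A, with bidirectional fitting against DMSO.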

[2] = read-out: Cytochrome P450 (CYP24A1), CYP24A1 (gene 1591); assay: LTEA_HepaRG_CYP24A1: Life Technologies and Expression Analysis (LTEA) Assay for Cytochrome P450 (CYP24A1) using HepaRG (AID 2283478)
How it was run: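 Differentiated HepaRG cells, pre-cultured 48 h, were exposed in duplicate for 48 h in serum-free induction medium to 8 half-log concentrations (top 100 uM, 0.5% DMSO). CYP24A1 mRNA was quantified by TaqMan qRT-PCR, normalized to ACTB/GAPDH/POLR2A, fitted bidirectionally versus DMSO.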

[3] = read-out: Cytochrome P450 (CYP1A2), CYP1A2 (gene 1544); assay: LTEA_HepaRG_CYP1A2: Life Technologies and Expression Analysis (LTEA) Assay for Cytochrome P450 (CYP1A2) using HepaRG (AID 2283479)
How it was run: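 Differentiated human HepaRG cells in serum-free induction medium were exposed in duplicate for 48 h to 8-point half-log concentrations up to 100 uM in 0.5% DMSO. CYP1A2 mRNA measured by qRT-PCR, normalized to ACTB, GAPDH, POLR2A; bidirectional fit vs DMSO.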

[4] = read-out: cysteine-aspartic acid protease (CASP8), CASP8 (gene 841); assay: LTEA_HepaRG_CASP8: Life Technologies and Expression Analysis (LTEA) Assay for cysteine-aspartic acid protease (CASP8) using HepaRG (AID 2283480)
How it was run: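 Concentration-response in duplicate up to 100 uM (half-log steps, 0.5% DMSO) on differentiated HepaRG cultures for 48 h. Expression change of CASP8 mRNA is determined by TaqMan qRT-PCR with housekeeping-gene normalization.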

[5] = read-out: Cytochrome P450 (CYP2B6), CYP2B6 (gene 1555); assay: LTEA_HepaRG_CYP2B6: Life Technologies and Expression Analysis (LTEA) Assay for Cytochrome P450 (CYP2B6) using HepaRG (AID 2283481)
How it was run: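 Differentiated HepaRG cells, serum-free induction medium, exposed 48 h in duplicate to 8-point half-log concentrations from 100 uM in 0.5% DMSO. CYP2B6 mRNA by qRT-PCR, normalized to ACTB, GAPDH, POLR2A; bidirectional fit versus DMSO.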

CYP2C8 (gene 1558) = assay: LTEA_HepaRG_CYP2C8: Life Technologies and Expression Analysis (LTEA) Assay for CYP2C8 using HepaRG (AID 2283483)
How it was run: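 This is a transcriptional endpoint in HepaRG cultures: 48 h exposure, highest concentration 100 uM. CYP2C8 mRNA is quantified by TaqMan qRT-PCR.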

CYP2C9 (gene 1559) = assay: LTEA_HepaRG_CYP2C9: Life Technologies and Expression Analysis (LTEA) Assay for CYP2C9 using HepaRG (AID 2283484)
How it was run: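 Eight-point concentration-response (highest 100 uM, half-log dilutions) in HepaRG cells for 48 h; CYP2C9 expression by qRT-PCR normalized to ACTB, GAPDH, POLR2A. Bidirectional fit, DMSO baseline.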

CYP2E1 (gene 1571) = assay: LTEA_HepaRG_CYP2E1: Life Technologies and Expression Analysis (LTEA) Assay for CYP2E1 using HepaRG (AID 2283485)
How it was run: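 CYP2E1 transcript measured by Fluidigm qRT-PCR against three housekeeping genes in human HepaRG cells treated 48 h (top 100 uM, half-log steps, 0.5% DMSO vehicle). Gain or loss fitted relative to DMSO baseline.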

[6] = read-out: Cytochrome P450 2C19 (Homo sapiens) (UniProt P33261); assay: LTEA_HepaRG_CYP2C19: Life Technologies and Expression Analysis (LTEA) Assay for CYP2C19 using HepaRG (AID 2283482)
How it was run: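 Differentiated human HepaRG cells were exposed for 48 h in serum-free induction medium to 8 concentrations (top 100 uM, half-log steps, 0.5% DMSO). CYP2C19 mRNA was measured by qRT-PCR, normalized to ACTB/GAPDH/POLR2A, and fitted bidirectionally against DMSO.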

Measured: AC50

Cytochrome P450 2C19 (Homo sapiens), sequence (P33261 whole entry, looked up): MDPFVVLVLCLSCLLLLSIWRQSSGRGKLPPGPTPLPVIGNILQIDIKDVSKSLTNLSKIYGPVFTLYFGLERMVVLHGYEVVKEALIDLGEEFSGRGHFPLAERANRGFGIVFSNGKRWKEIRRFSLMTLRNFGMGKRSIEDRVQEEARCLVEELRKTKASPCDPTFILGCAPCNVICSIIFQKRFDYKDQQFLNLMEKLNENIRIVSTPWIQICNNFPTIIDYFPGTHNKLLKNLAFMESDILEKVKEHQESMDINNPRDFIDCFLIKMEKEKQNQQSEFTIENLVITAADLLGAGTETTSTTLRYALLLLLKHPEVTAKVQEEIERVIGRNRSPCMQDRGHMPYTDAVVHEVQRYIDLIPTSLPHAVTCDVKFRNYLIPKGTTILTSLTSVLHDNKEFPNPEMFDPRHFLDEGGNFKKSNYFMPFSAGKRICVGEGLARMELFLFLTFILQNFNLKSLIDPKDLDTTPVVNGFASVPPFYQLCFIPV

COC(=O)c1ccccc1C(=O)O
not listed: [6]
inactive: all other assays above

CC(=O)[C@H]1CC[C@H]2[C@@H]3CCC4=CC(=O)CC[C@]4(C)[C@H]3CC[C@]12C
active: [3] 25.4 µM | [4] 82.2 µM | [5] 32.6 µM | [6] 39.6 µM | CYP2C8 (gene 1558) 37.2 µM | CYP2C9 (gene 1559) 38.5 µM | CYP2E1 (gene 1571) 25.7 µM
inactive: [1] | Caspase-3 (Homo sapiens) | [2]

CC(C)(c1ccc(O)cc1)c1ccc(O)cc1
inactive: [1] | Caspase-3 (Homo sapiens) | [2] | [4] | CYP2C8 (gene 1558) | CYP2C9 (gene 1559) | CYP2E1 (gene 1571)
active: [3] 50 µM | [5] 50 µM and 31.1 µM and 64.4 µM | CYP2C9 (gene 1559) 9.92 µM

O=C(c1ccc(O)cc1O)c1ccc(O)cc1O
not listed: [6]
inactive: all other assays above

CSC(=O)c1cccc2nnsc12
not listed: [6]
inactive: all other assays above

CCOC(=O)C(C)Oc1ccc(Oc2nc3ccc(Cl)cc3o2)cc1 (configuration not stated)
active: [5] 3.22 µM | [6] 14 µM | CYP2C9 (gene 1559) 19.6 µM | CYP2E1 (gene 1571) 35.6 µM
inactive: all other assays above

COC(=O)c1ccc(I)cc1S(=O)(=O)NC(=O)Nc1nc(C)nc(OC)n1
active: [3] 50 µM
inactive: all other assays above

S=C(S)NCCNC(=S)S.[Mn+2].[S-]C([S-])=NCCN=C([S-])[S-].[Zn+2]
active: Caspase-3 (Homo sapiens) 501 nM and 990 nM | [3] 502 nM and 444 nM and 615 nM | [4] 1.18 µM and 2.18 µM and 1.55 µM | [5] 1.05 µM and 1.1 µM and 1.15 µM | [6] 1.4 µM and 1.55 µM | CYP2C8 (gene 1558) 1.13 µM and 1.15 µM and 1.5 µM | CYP2C9 (gene 1559) 823 nM and 816 nM and 891 nM | CYP2E1 (gene 1571) 1.21 µM and 1.4 µM and 1.62 µM
inactive: [1] | Caspase-3 (Homo sapiens) | [2]

CCCCC(CC)COC(=O)c1ccccc1C(=O)O (configuration not stated)
active: [5] 29.1 µM | CYP2E1 (gene 1571) 76.7 µM
inactive: all other assays above

O=C(Nc1ccc([N+](=O)[O-])cc1Cl)c1cc(Cl)ccc1O
inactive: [1] | [2]
active: Caspase-3 (Homo sapiens) 1.89 µM | [3] 0.744 µM | [4] 12 µM | [5] 3.89 µM | CYP2C8 (gene 1558) 3.94 µM | CYP2C9 (gene 1559) 3.21 µM | CYP2E1 (gene 1571) 2.07 µM

CC(C)CCCCCCc1ccc(O)cc1
inactive: all assays above

CCCCOCCOCCOCc1cc2c(cc1CCC)OCO2
active: [3] 16.5 µM | [5] 2.28 µM | CYP2C8 (gene 1558) 4.61 µM | CYP2C9 (gene 1559) 3.39 µM | CYP2E1 (gene 1571) 14 µM
inactive: [1] | Caspase-3 (Homo sapiens) | [2] | [4]

CCCCC(CC)CN1C(=O)C2C3C=CC(C3)C2C1=O (configuration not stated)
active: [3] 82.3 µM | [5] 88.6 µM | CYP2C8 (gene 1558) 88.3 µM | CYP2C9 (gene 1559) 82.6 µM | CYP2E1 (gene 1571) 43 µM
inactive: [1] | Caspase-3 (Homo sapiens) | [2] | [4]

CCOC(=O)NCCOc1ccc(Oc2ccccc2)cc1
inactive: [1] | Caspase-3 (Homo sapiens) | [2] | [4]
active: [3] 84.5 µM | [5] 81.4 µM | CYP2C8 (gene 1558) 81.1 µM | CYP2C9 (gene 1559) 80 µM | CYP2E1 (gene 1571) 83.8 µM

CCCOC(=O)c1ccc(C(=O)OCCC)nc1
active: [3] 50 µM
not listed: [6]
inactive: all other assays above

CCOC(=O)C(C)Oc1ccc(Oc2cnc3cc(Cl)ccc3n2)cc1 (configuration not stated)
active: [3] 19.2 µM | CYP2E1 (gene 1571) 20 µM
not listed: [6]
inactive: all other assays above

CN(C)C(=O)Nc1ccc(Cl)c(Cl)c1
active: [3] 30 µM | [5] 10.9 µM | CYP2E1 (gene 1571) 63 µM
not listed: [6]
inactive: all other assays above

Cc1nn(C)c(Oc2ccccc2)c1C=NOCc1ccc(C(=O)OC(C)(C)C)cc1
inactive: [1] | Caspase-3 (Homo sapiens) | [2] | [4]
active: [3] 2.35 µM | [5] 1.68 µM | [6] 29.2 µM | CYP2C8 (gene 1558) 25.7 µM | CYP2C9 (gene 1559) 20.1 µM | CYP2E1 (gene 1571) 2.75 µM

O=C(O)c1ccccc1
inactive: all assays above

Oc1ccc(C(c2ccc(O)cc2)C(Cl)(Cl)Cl)cc1
active: [1] 84.8 µM | Caspase-3 (Homo sapiens) 86.2 µM | [4] 88.4 µM | [5] 81.1 µM | CYP2C8 (gene 1558) 93.2 µM | CYP2C9 (gene 1559) 93.1 µM | CYP2E1 (gene 1571) 93.8 µM
inactive: [2] | [3]

O=C(O)C1(C(=O)Nc2ccc(Cl)cc2Cl)CC1
active: Caspase-3 (Homo sapiens) 28.4 µM | [5] 66.9 µM | [6] 76.5 µM | CYP2C8 (gene 1558) 82.6 µM | CYP2C9 (gene 1559) 71.9 µM | CYP2E1 (gene 1571) 63.5 µM
inactive: [1] | [2] | [3] | [4]

CCC(C)OC(=O)N1CCCCC1CCO (configuration not stated)
active: [5] 35 µM | CYP2C9 (gene 1559) 4.74 µM
not listed: [6]
inactive: all other assays above

COCCO
not listed: [6]
inactive: all other assays above

C#CCOC(=O)[C@@H](C)Oc1ccc(Oc2ncc(Cl)cc2F)cc1
inactive: all assays above

CCCN(CCC)c1c([N+](=O)[O-])cc(C(F)(F)F)c(N)c1[N+](=O)[O-]
active: [5] 3.15 µM | CYP2E1 (gene 1571) 16.2 µM
not listed: [6]
inactive: all other assays above
